Screening results (PubChem BioAssay)
The list is not random: actives were taken first. Their share in the collection is about 5.7%.
S2 tox: Viability Counterscreen for Primary qHTS for Inhibitors of ATXN expression; AID 651635, 2014; 0.49% of 400,000 active; S2 cells (HEK-293 line with an ATXN2-luciferase reporter) viability, CellTiter-Fluor protease fluorescence, 24 h; Potency, µM (titrated, usually from 56.7 µM), usual class: cytotoxic; further: potency means the concentration at half of the fitted maximal effect; nearly all actives have a fitted effect of over 40% in size
HepG2 tox: qHTS for Inhibitors of TGF-b: Cytotox Counterscreen; HepG2 CAGA-GFP viability, ATP luminescence, 18 h; Potency, µM (top dose mostly 46.1 µM), without a hit: top-dose activity change, negative = cytotoxicity, hits mostly cytotoxic; 0.76% of 410,000 active; further: potency means the concentration at half of the fitted maximal effect
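HepG2 CAGA-GFP cells (1000/well, DMEM with 1% FBS) received compound, then TGF-beta at 500 pg/mL final, and were incubated 18 hours at 37 degrees C. Viability was read by CellTiter-Glo luminescence. Media-only wells were set as complete cell-killing and DMSO as no toxicity.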
IL-1B inflam inh: qHTS for Inhibitors of Inflammasome Signaling: IL-1-beta AlphaLISA Primary Screen; THP-1 LPS/ATP IL-1B secretion, AlphaLISA, 16 h; stronger effect = lower value; activity change, % at 57.5 µM; 4.7% of 360,000 active; AID 743279, 2014; in the data active means activity change below about -50%; inconclusive means mostly about -30% to -49%; further: on the % scale 0 is the no-effect control and ±100 the full control effect
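Secreted IL-1B measured by AlphaLISA bead assay after 16 h compound exposure of THP-1 cells; compounds (final up to 57.5 uM) added 1 h before LPS (250 ng/mL) and ATP (1.25 mM) stimulation; lower signal means less secretion.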
TGFb inhibitor: qHTS for Inhibitors of TGF-b; AID 588855, 2011; HepG2 CAGA-GFP TGF-b/SMAD3 reporter, GFP fluorescence, 18 h; TGF-beta stimulated, 500 pg/mL final; Potency, µM (highest dose often 46.1 µM), without a hit: at the highest dose activity, negative = inhibition, usual class: inhibitors; 1.2% of 410,000 active; further: potency means the concentration at half of the fitted maximal effect; on the % scale 0 is the no-effect control and ±100 the full control effect; nearly all actives have a fitted effect of over 65% in size
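Inhibition was scored as loss of TGF-beta-induced (500 pg/mL final, 18 hours, 37 degrees C) GFP in HEPG2 cells carrying a CAGA-GFP reporter, in DMEM with 1% FBS. Well GFP was summed per cell; Activity was normalised to unstimulated and stimulated DMSO wells, then concentration-response fitting.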
ATXN2 expr inh: Primary qHTS for Inhibitors of ATXN expression; HEK-293 ATXN2-luciferase reporter, luminescence, 24 h; Potency, µM (series often up to 57 µM), for the others: top-dose activity change, negative = inhibition, usual class: inhibitors; 0.72% of 360,000 active; AID 1745845, 2022; further: potency means the concentration at half of the fitted maximal effect; on the % scale 0 is the no-effect control and ±100 the full control effect; nearly all actives have a fitted effect of over 55% in size
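qHTS (up to 57 uM final) was run with 24 h compound exposure of reporter cells at 37 °C. Each well was multiplexed: SteadyGlo luminescence measured ATXN2-luciferase expression after a fluorogenic Gly-Phe-AFC viability readout (25 uM final).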
An asterisk follows results filed as active; i = inactive; ? = inconclusive; / = no result given. Unless noted, the call rests on the fitted dose curve; in most records, active means well fitted curve in the direction sought with a large enough effect; inconclusive means small, poorly fitted or top-dose-only effect, or another doubt; inactive means no such curve, though single readings can be large; an effect the other way counts as inactive or inconclusive.

SMILES	S2 tox	HepG2 tox	IL-1B inflam inh	TGFb inhibitor	ATXN2 expr inh
Cc1ccc2c(c1)[C@H]1[C@H](CO2)[C@H](c2ccccc2)[C@]2(C)C(=O)Nc3ccc(F)cc3C(=O)N12	?	-27.3%	-61.3*	-20.4%	?
COc1ccc2c(c1)-c1nc(-n3ncc(C(=O)NCc4cccc(C)n4)c3C3CC3)ncc1CC2	i	/	/	/	/
COc1cc2c(cc1OC)CN(c1nc(CN3CCOCC3)nc3sc4c(c13)CCC(C)C4)CC2 (stereo not drawn)	i	-29.7%	-67.7*	?	-24.4%
CCOc1cccc(-c2c(C(=O)N/N=C/c3sccc3C)nnn2-c2nonc2N)c1	i	4.47µM*	?	10µM*	/
CC(=O)OCC(=O)[C@@]12OC(C)(C)O[C@H]1C[C@H]1[C@@H]3C[C@H](F)C4=CC(=O)C=C[C@]4(C)[C@@]3(F)[C@@H](O)C[C@@]12C	/	/	/	/	-16.9%
Cc1cccc(NC(=O)Cn2c(=O)n(CCCCCC(=O)NCc3ccc4c(c3)OCO4)c(=O)c3sccc32)c1	/	2.0%	/	-28.9%	/
COc1cc(-c2cccc(Cl)c2)cc2c1OCCN(C(=O)CCn1ccc(C)n1)C2	i	/	/	/	/
CC(C)CCNC(=O)c1ccc2c(c1)N(Cc1ccccc1F)C(=O)c1ccccc1S2(=O)=O	i	-25.2%	/	-2.3%	14.7%
COc1cccc(NC(=O)CN(C2=NC3CS(=O)(=O)CC3S2)c2cccc(C)c2)c1 (stereo not drawn)	?	-62.8%	-65.4*	-19.7%	-3.3%
CCOC(=O)c1cnc2c(C)cc(Cl)cc2c1NCCCN1CCOCC1	i	13.2%	-73.2*	0.6%	-14.3%
CCOC(=O)c1c(NC(=O)c2c(-c3ccccc3)noc2C)sc(C)c1-c1ccccc1	i	-12.7%	-1.1	-6.5%	-33.5%
CCOc1ccc2cc(S(=O)(=O)N3CCCCC3)ccc2c1	i	17.8µM*	8.3	-24.2%	-17.2%
CS(=O)(=O)c1ccc(Nc2nc(C(N)Cc3ccc(F)cc3)cs2)cc1 (stereo not drawn)	i	-42.0%	-27.7	?	-19.9%
CCN(CC)CCCNC(=O)c1cc(Sc2nnc(C)s2)nc2ccccc12	i	1.2%	-75.4*	0.3%	0.0%
CC(=O)N1N=C(c2ccco2)CC1c1cccs1 (stereo not drawn)	i	0.9%	7.2	6.2%	7.8%
C[C@H](CO)N1C[C@H](C)[C@@H](CN(C)C(=O)Nc2ccc(C(F)(F)F)cc2)Oc2c(NC(=O)Nc3ccc(C(F)(F)F)cc3)cccc2C1=O	15.8µM*	-114.0%	-7.2	14.1µM*	?
O=C(Nc1ccc(NC(=O)c2ccccc2Cl)cc1)c1cccnc1	i	-0.1%	-19.7	8.6%	1.3%
CCn1c(-c2ccccc2F)nc2cc(NC(C)=O)cc(C(=O)NC(c3ccccn3)C(F)(F)F)c21 (stereo not drawn)	i	/	/	/	/
COc1cc(CN(C(=O)COc2ccc(Cl)cc2)c2ccccn2)cc(OC)c1OC	i	-25.9%	/	-22.9%	1.7%
Cc1cc(NC(c2ccc(Cl)cc2)c2ccc3cccnc3c2O)no1 (stereo not drawn)	?	-10.2%	89.0	?	3.16µM*
Fc1ccc(-c2csc3ncnc(Nc4ccc(N5CCOCC5)cc4)c23)cc1	i	-10.1%	-57.6*	15.0%	-16.5%
O=C(c1ccc([N+](=O)[O-])s1)N1CCN(c2cccc(Cl)c2)CC1	?	-97.8%	-57.7*	11.2µM*	-24.7%
Cc1ccc(C2=NN(C(=O)CCl)C(c3cccs3)C2)o1 (stereo not drawn)	/	8.91µM*	-102.0*	8.91µM*	7.52µM*
CC(C)(C)n1ncc2c(=O)n(Cc3ccc(Cl)c(C(F)(F)F)c3)cnc21	/	2.2%	/	2.1%	/
COc1ccc2nc3c(cc2c1)Cn1c-3nc2ccccc2c1=O	/	-36.9%	/	-7.6%	/
SMILES	S2 tox	HepG2 tox	IL-1B inflam inh	TGFb inhibitor	ATXN2 expr inh
CCc1ccc(C(O)(c2ccccc2OC)C(CN2CCOCC2)c2ccccc2)cc1 (stereo not drawn)	i	-7.0%	36.6	?	-30.3%
O=C1C=CC[C@H](/C=C/C[C@@H](O)C[C@H](O)CCc2ccccc2)O1	i	-17.8%	-96.5*	-0.2%	-13.2%
CC12CCC=CC1C(c1cccc(Br)c1)N(Cc1ccccc1)C2=O (stereo not drawn)	/	-90.8%	/	12.6µM*	/
COC(=O)C1=C(C)NC(C)=C(C(=O)OCCN(C)Cc2ccccc2)C1c1cccc([N+](=O)[O-])c1 (stereo not drawn)	22.4µM*	-52.4%	-73.1*	-24.8%	?
C[C@@H]1CN([C@H](C)CO)C(=O)c2cc(NS(=O)(=O)c3cccs3)ccc2O[C@H]1CN(C)Cc1ccccc1	i	-6.6%	-7.8	-3.0%	0.4%
CC1CCN(S(=O)(=O)c2ccc3c(c2)CCN3C(=O)Nc2ccccc2Br)CC1	/	2.4%	/	/	/
O=C(Nc1ccc(N2CCN(C(=O)c3ccco3)CC2)cc1)c1cccs1	i	2.9%	-52.5*	?	34.6%
CSc1cccc(CN2CCCC(CO)(Cc3cccc(Cl)c3)C2)c1 (stereo not drawn)	i	-2.3%	-7.6	1.0%	2.1%
CCC(Cc1ccccc1)NC(=O)CN1C(=O)COc2ccc(S(=O)(=O)N3CCCCCC3)cc21 (stereo not drawn)	i	-20.3%	/	-14.9%	5.5%
Clc1ccc(-c2nc(NCCCN3CCOCC3)c3ccccc3n2)cc1	i	-24.4%	-75.3*	?	?
Cc1ccn2c(Nc3ccccc3C)c(-c3ccccc3)nc2c1	?	12.6µM*	/	-3.5%	13.9%
CC(/C=N/NC(=O)c1ccc(Cn2cc([N+](=O)[O-])cn2)o1)=C\c1ccccc1	i	-12.8%	-52.4*	-12.6%	19.1%
COc1cc(CNC(=O)Nc2nc(C(N)Cc3ccc(Cl)cc3)cs2)cc(OC)c1OC (stereo not drawn)	25.1µM*	17.8µM*	-74.1*	?	?
CCc1ccccc1NC(=O)Cn1cc2c(n1)CCC(C)C2 (stereo not drawn)	i	4.3%	/	6.3%	10.7%
CCOC(=O)/C(=C\c1cccc(O)c1)c1nc2sc(C)c(C)c2c(=O)[nH]1	?	-60.9%	-101.8*	?	15.8µM*
Cc1ccc(-c2nc3c(c(SCC(=O)Nc4cccc(C(=O)O)c4)n2)Cc2cccc(C)c2O3)cc1	/	-0.5%	/	-4.2%	/
Cc1c(O)ccc(/C(Cc2ccc3ccccc3n2)=N\O)c1O	i	-14.6%	-66.8*	?	64.3%
CC(C)n1cnc2c(Nc3cccc(F)c3)nc(NCCO)nc21	i	-28.9%	-8.6	-4.5%	-6.5%
CC(=O)Nc1ccc(/C=C/C(=O)c2ccc3c(c2)OCCO3)cc1	i	-61.5%	-102.4*	?	0.2%
Cc1ccc(-c2csc(Nc3ccccn3)n2)cc1	i	-4.2%	-77.4*	-16.2%	-29.6%
Cc1ccc(NS(=O)(=O)c2ccc(-c3cnc(C4CC4)o3)cc2)cc1N(C)C	i	-31.7%	/	10µM*	?
COc1ccc(C(=O)c2cnc3cc4c(cc3c2C)OCO4)cc1	i	-24.3%	-56.4*	-11.2%	2.1%
N#C/C(=C(/O)c1cccc(F)c1)c1nc2ccccc2s1	i	-6.5%	-58.5*	-27.1%	/
Cc1c(CC(=O)NCCc2ccccc2F)c(=O)oc2c(C)c3occ(C(C)(C)C)c3cc12	/	-16.4%	/	?	/
Cc1ccccc1-n1c2nc(=O)n(C)c(=O)c-2cc2ccccc21	/	7.2%	/	-9.7%	-10.9%
CC(C)(C)NC(=O)c1cccc(NC(=O)c2ccc3c(c2)C(=O)N(C(C)(C)C)C3=O)c1	i	-28.9%	-96.0*	?	-11.8%
